Compound activity as filed in PubChem.
Shown are actives, neighbours in structure and some others; about 4.6% of the full set was active somewhere.
DAX1 inh-1: inhibitors of DAX1 repression of SF-1 activated StAR promoter; HEK293T StAR-luciferase reporter, SF-1/DAX-1 repression relief; inhibition, % at 6.8 µM; hit rate 1.1% among 370,000;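 active means inhibition above the mean over all tested compounds plus 3 SD, cut at about 3.6% in these data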;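 further: 0% = DAX-1 cells with DMSO and 100% = cells lacking DAX-1 with DMSO; higher inhibition means more luminescence from relief of DAX-1 repression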
ssDAF12 agonist: S. stercoralis DAF-12 activation, primary screen | HEK293 ssDAF-12/GRIP1 lit1-tk-luc reporter, luminescence; % of 3 µM dafachronic acid response | activation, % at 6.8 µM | hit rate 1% among 370,000 | AID 652126;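 active means activation above the mean over all tested compounds plus 3 SD, cut at about 0.9% in these data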;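 further: 0% = DMSO-only wells and 100% = 3 µM delta7-dafachronic acid wells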
DAX1 inh-2: NR0B1 (DAX1) inhibition | HEK293 Gal4-DAX1 luciferase reporter, luminescence | AID 504766 | inhibition, % at 6.75 µM | hit rate 0.99% among 340,000 | P51843;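 active means inhibition above the mean over all tested compounds plus 3 SD, cut at about 4.2% in these data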;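 further: 0% = DAX1-transfected cells with DMSO and 100% = empty-vector control cells with DMSO; inhibition shows as a rise in luminescence from relieved DAX1 repression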
Target sequence (P51843 207-470 limits assumed): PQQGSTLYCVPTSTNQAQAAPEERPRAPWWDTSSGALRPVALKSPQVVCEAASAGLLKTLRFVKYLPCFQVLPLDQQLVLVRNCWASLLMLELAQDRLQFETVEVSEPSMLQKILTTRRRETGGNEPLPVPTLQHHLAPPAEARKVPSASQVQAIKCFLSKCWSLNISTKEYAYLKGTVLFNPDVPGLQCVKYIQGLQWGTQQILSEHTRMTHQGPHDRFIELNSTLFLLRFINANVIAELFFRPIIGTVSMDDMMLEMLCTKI
hgDAF-12 ag: agonists of H. glycines DAF-12 nuclear receptor. HEK293 GAL4-hgDAF12 UAS-luciferase reporter, agonist luminescence; normalized to butyrate control. activation, % at 6.8 µM. hit rate 1.8% among 370,000;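 active means activation above a cutoff set at the mean of all screened compounds plus 3 SD, cut at about 10% in these data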;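 further: 0% = DMSO wells and 100% = sodium butyrate wells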
hcDAF12 agonist: H. contortus DAF-12 activation, primary screen; HEK293 hcDAF-12 lit1-tk-luc reporter, luminescence; 0% DMSO, 100% Δ7-dafachronic acid; activation, % at 6.8 µM; hit rate 1.4% among 370,000;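 active means activation above the mean of all tested compounds plus 3 SD, cut at about 5.5% in these data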;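 further: 100% = response to 3 µM Δ7-dafachronic acid high control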
Wee1 stabilizer: inhibitors of human Wee1 degradation; P30291; HeLa Luc-Wee1K328M stability, luciferase luminescence; 100% = proteasome inhibitor MG132 effect; reporter increase, % at 5 µM; hit rate 1.2% among 220,000; AID 1321;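 active means activation above the mean of all tested compounds plus 3 SD, set per screening run, cut at about 8.8% in these data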;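 further: cells exposed to compound for 20 h before luminescence read; 0% = DMSO alone and 100% = MG132 at 30 µM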
* hit, by the source's call; · = no result given; ! = not confirmed by another sample.

SMILES | DAX1 inh-1 | ssDAF12 agonist | DAX1 inh-2 | hgDAF-12 ag | hcDAF12 agonist | Wee1 stabilizer
COC(=O)C1=Nc2ccccc2/C1=C\c1c(O)n(-c2cc(OC)ccc2OC)c(=O)[nH]c1=O | 0.2 | -0.7 | -0.2 | 3.2 | 5.8* | 2.0
N#CC1(c2ccccc2)CCN(C2CC(=O)N(c3ccc4c(c3)OCO4)C2=O)CC1 (stereo unspecified) | 0.6 | -0.8 | 0.5 | -0.1 | -1.5 | 0.1
O=S1(=O)N(CCN2CC=C(c3c[nH]c4cc(F)ccc34)CC2)c2cccc3c2N1CCC3 | -0.9 | 0.2 | -0.3 | -2.6 | 0.2 | ·
CC/C(=N\NC(=O)c1ccccc1)c1c(O)n(Cc2ccccc2)c(=O)[nH]c1=O | 1.1 | -0.4 | · | 6.3 | 0.3 | 10.2*
COc1cccc2c1C(=O)c1c(O)c3c(c(O)c1C2=O)CC(O)(C(C)=NO)CC3OC1CC(N)C(O)C(C)O1 (stereo unspecified) | -2.8 | 1.9* | -2.8 | 3.2 | 4.8 | ·
COCCN(C(=O)COC(=O)Cc1ccccc1)c1c(N)n(Cc2ccccc2)c(=O)[nH]c1=O | 0.4 | -0.3 | -1.6 | -1.1 | -0.6 | ·
CC(=O)C1=C(C)OC(N)=C(C(=O)OC(C)C)C12C(=O)Nc1ccccc12 (stereo unspecified) | 0.1 | -0.6 | 0.3 | 1.0 | 6.2* | 1.6
CCC(=NCC1CCCO1)c1c(O)n(Cc2ccccc2)c(=O)[nH]c1=O (stereo unspecified) | -0.4 | -1.1 | -0.1 | -4.5 | -0.9 | -0.1
CCOC(=O)CC(SP1(=S)OCC2(CC=CCC2)CO1)C(=O)OCC (stereo unspecified) | 3.9* | -1.0 | -0.3 | -3.4 | 0.7 | ·
Cc1ccccc1-n1c(O)c(/C=N/NC(=O)c2ccncc2)c(=O)[nH]c1=O | 0.1 | -1.3 | 4.4* | -0.5 | 0.5 | -0.7
CCc1cc2c(cc1-c1csc(C/C(N)=N/O)n1)C(C)(C)CCC2(C)C | -1.1 | -1.0 | -0.7 | 6.5 | -1.6 | ·
S=P(NCCSCc1ccccc1)(N1CC1)N1CC1 | -0.5 | -0.8 | -1.2 | 1.2 | 0.1 | ·
O=C(O)Cn1cc(/C=C2\C(=O)NC(=O)N(c3ccc(Br)cc3)C2=O)c2ccccc21 | 0.1 | 1.2* | -0.5 | 2.7 | 5.6* | ·
CN(C)[C@@H]1C(=O)C(C(N)=O)=C(O)[C@@]2(O)C(=O)C3=C(O)c4c(O)cccc4[C@@](C)(O)C3[C@H](O)C12 (stereo partly specified) | 0.3 | -1.3 | -1.6 | -1.9 | -2.0 | ·
CCOC(=O)[C@]12Cc3cc4ccccc4cc3[C@H]1N(Cc1ccccc1)C(=O)c1cc(OC)ccc12 | 3.7* | -1.1 | · | 4.8 | -0.1 | ·
O=c1cccc2n1C[C@@H]1C[C@@H]2CN(CC(O)c2ccc([N+](=O)[O-])cc2)C1 (stereo partly specified) | 0.3 | -1.3 | 1.3 | 1.6 | 0.8 | ·
CCCCOC(=O)C1=C(N)OC2=C(C(=O)CCC2)[C@]12C(=O)Nc1ccccc12 | -0.1 | -0.5 | 0.2 | 4.3 | 2.5 | 1.0
Cc1cc(N2CCNC[C@H]2C)ccc1N1CCN[C@@H](C)C1 | 1.9 | -1.5 | · | 1.1 | 0.6 | ·
C=CCOC(=O)c1ccccc1N | 0.8 | -1.2 | 0.8 | -4.5 | -3.1 | ·
O=[N+]([O-])c1cccnc1N1CCCNCC1 | 0.1 | -1.2 | -0.3 | -2.0 | -0.9 | ·
COC(=O)C1=C(N)Oc2cc(C)oc(=O)c2C12C(=O)Nc1ccccc12 (stereo unspecified) | -0.4 | 1.0* | 0.0 | -1.6 | 5.1 | 4.0
O=C1OCCC1C(=O)c1ccccc1 (stereo unspecified) | 0.7 | -0.9 | 1.0 | 0.3 | -1.0 | ·
CCOP(=O)(C#Cc1ccccc1)C(O)c1ccc(Br)cc1 (stereo unspecified) | -0.3 | -1.5 | 4.6* | -1.9 | -1.8 | -4.0
Cc1nn(C2CCOC(C)(C)C2)c2c1C(c1ccc3c(c1)OCO3)SCC(=O)N2 (stereo unspecified) | -0.2 | -1.6 | -1.4 | -0.1 | -0.1 | 11.2*
CCCC(C)C1C(C#N)=C(N)Oc2c1c(=O)oc1ccccc21 (stereo unspecified) | -0.5 | -0.6 | 1.2 | -0.6 | -1.4 | 1.7
Cc1ccccc1-n1c(O)c(/C=C2/C(c3ccccc3)=Nc3ccccc32)c(=O)[nH]c1=O | -2.0 | -1.4 | -0.8 | -0.2 | 0.6 | 4.4
c1ccc2c(CNC3CCCCCC3)c[nH]c2c1 | -0.2 | -0.3 | -0.7 | 0.1 | 5.7* | -3.0
